This passage reports outcome and AC50 results from PubChem BioAssay AID2284334 (EPA ToxCast).

Results filed as inconclusive are left out. Calls of active or inactive are those of the source. How the source made its calls: active means hit-call score of the fitted dose curve at least 0.9, where 1 is the maximum; inconclusive means response in the unintended direction; inactive means score below 0.9.

Sequence of human Peroxisome Proliferator-activated Receptor alpha (PPARa), PPARA (gene 5465) (Q07869 whole entry, looked up): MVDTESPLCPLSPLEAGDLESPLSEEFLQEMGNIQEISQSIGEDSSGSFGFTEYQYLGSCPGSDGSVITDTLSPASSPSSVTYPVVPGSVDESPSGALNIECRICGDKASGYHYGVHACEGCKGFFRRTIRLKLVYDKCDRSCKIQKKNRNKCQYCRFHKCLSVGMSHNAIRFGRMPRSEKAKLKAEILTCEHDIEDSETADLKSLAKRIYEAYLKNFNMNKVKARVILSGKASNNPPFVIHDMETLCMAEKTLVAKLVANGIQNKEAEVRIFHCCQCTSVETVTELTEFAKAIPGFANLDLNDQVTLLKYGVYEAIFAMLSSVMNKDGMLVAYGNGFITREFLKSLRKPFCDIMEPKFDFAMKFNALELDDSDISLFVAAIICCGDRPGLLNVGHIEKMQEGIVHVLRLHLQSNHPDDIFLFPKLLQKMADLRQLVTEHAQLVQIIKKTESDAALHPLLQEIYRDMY

This assay addresses human Peroxisome Proliferator-activated Receptor alpha (PPARa), PPARA (gene 5465) (UniProt Q07869). The assay can be described thus: ATG_hPPARa_EcoTox2: Attagene TRANS-FACTORIAL EcoTox-2 HepG2 Assay for human Peroxisome Proliferator-activated Receptor alpha (PPARa). The procedure:
ATG_EcoTox2 is a cell-based, multiplexed assay created by modifying the existing Attagene TRANS-FACTORIAL system to include a panel of nuclear receptors from some or all the following species: human (Homo sapiens), african clawed frog (Xenopus laevis), rainbow trout (Oncorhynchus mykiss), japanese medaka (Oryzias latipes), and zebrafish (Danio rerio). The ECOTOX2-FACTORIAL format uses HepG2, a human liver cell line, with measurements taken at 24 hours after chemical dosing in a 24-well plate. ATG_hPPARa_EcoTox2 is one of 29 assay components calculated in the ATG_EcoTox2 assay. It is designed to make measurements of mRNA induction, a form of inducible reporter, as detected with fluorescence intensity signals by Reverse transcription polymerase chain reaction (RT-PCR) and Capillary electrophoresis technology.The assay endpoint ATG_hPPARa_EcoTox2 was analyzed in the positive analysis fitting direction relative to DMSO as the negative control and baseline of activity. Using a type of inducible reporter, measures of mRNA for gain-of-signal activity can be used to understand the reporter gene at the transcription factor-level as they relate to the gene PPARa. Furthermore, this assay endpoint can be referred to as a primary readout, because this assay has produced multiple assay endpoints where this one serves a reporter gene function. To generalize the intended target to other relatable targets, this assay endpoint is annotated to the nuclear receptor intended target family, where the subfamily is non-steroidal.
Human liver HepG2 cells are transiently transfected with multiple reporter transcription units (MRTUs) in 6-well plates using FuGene 6 reagent (Roche; 3 ml FuGene/1 mg DNA). The MRTU constructs are regulated by a cis-regulating element (promoter). Each RTU expresses a GAL4-UAS that regulates the transcription of a nearby target reporter gene sequence. A major difference between the CIS and TRANS system is that in CIS activities of endogenous TFs are measured, whereas the TRANS assay evaluates changes in activities of exogenous, chimeric NR-Gal4 proteins. […] At the end of 24 hour incubation, total RNA was isolated using TriZol reagent (Invitrogen). The isolated RNA is then reverse-transcribed using oligo(dT) primer and Mo-MLV reverse transcriptase (Invitrogen) with DNAse I (Ambion) treatment for 30 min. The one-tenth of the produced cDNA was amplified by PCR using Taq DNA polymerase (Invitrogen) and two reporter sequence-specific primers. The PCR products were fluorescently labeled by primer extension with 6-arboxyfluorescein (6-FAM) 5'-labeled reporter sequence-specific primer (2 min at 95 C, 20 s at 68 C and 10 min at 72 C) and these products were digested with 5U of HpaI (New England Biolabs) for 2h at 37 C. The fragments were purified using Qiaquick PCR columns (Qiagen), analyzed on an ABI 3130xL genetic analyzer (Applied Biosystems) with peak positions identified by using a set of X-rhodamine (ROX)-labeled MapMarker1000 molecular weight standards (BioVentures). The raw capillary electrophoresis data was processed using Attagraph software (Attagene).
As for `C[C@@H]1C[C@H]2[C@@H]3CCC4=CC(=O)C=C[C@]4(C)[C@@]3(F)[C@@H](O)C[C@]2(C)[C@@]1(O)C(=O)COP(=O)(O)O`, the call was inactive.
On the same count and under the same terms, as for `C[C@]12C=CC(=O)C=C1CC[C@@H]1[C@@H]2C(=O)C[C@@]2(C)[C@H]1CC[C@]2(O)C(=O)CO`, the entry is “inactive”.
In the case of `CC(C)(Oc1ccc(Cl)cc1)C(=O)O`, the half-maximal activity concentration (AC50) was 17.1 µM (active).
Same read-out and setting: as for `CC(C)(Oc1ccc(C2CC2(Cl)Cl)cc1)C(=O)O` (stereo not given), the figure is 0.984 µM (active).
In the case of `CC(c1cc2ccccc2s1)N(O)C(N)=O` (stereo not given), the call was inactive.
